Reference: PubChem BioAssay AID1986 (Sanford-Burnham Center for Chemical Genomics, 2009)
The whole screen tested about 290,000 compounds, of which about 890 (0.31%) were called active. Rule as the data show it: active = inhibition mostly above about 52% (no sharp cut-off); inactive = mostly below about 76%. The entries come from a sample that favours actives as a whole.

Assay: inhibitors of HIV fusion peptide binding, primary screen, biochemical, uHTS, fluorescence dequenching (AID 1986)
Conditions: cell-free peptide binding, 30 min, stronger effect = higher value
[1] = measured here: repeat confirmation average inhibition, at 18.6 µM

For `Nc1nnc(CC(=O)N/N=C/c2ccc([N+](=O)[O-])cc2)s1`, the inhibition (at 20 µM) was -2.4% (inactive).

For `Oc1c(Br)cc(/C=N/n2c(-c3ccccc3)n[nH]c2=S)c(Br)c1O`, the inhibition (at 20 µM) was 63.4% (active).

In the case of `O=C(Nc1cc(S(=O)(=O)N2CCOCC2)ccc1N1CCOCC1)c1cccc(S(=O)(=O)N2CCCCC2)c1`, the inhibition (at 20 µM) is reported as 0.7% (inactive).

With `CC(C)(C)NC(=O)NC(=O)COC(=O)c1cccc(NS(=O)(=O)c2ccc(F)c(F)c2)c1` the inhibition (at 20 µM) was 5.9% (inactive).

With `Cc1ccc(O)c(C(=O)c2cc(C#N)c(=O)n(-c3nccs3)c2)c1` the inhibition (at 20 µM) was 143% (inactive).

For `CC(NC(=O)c1ccc2c(c1)OCO2)c1ccccc1` (stereo not drawn), the inhibition (at 20 µM) was 0.3% (inactive).

For `Cc1ccc(/C=N/N=C/c2ccc(C)cc2)cc1`, the inhibition (at 20 µM) was 0.6% (inactive).

For `O=C(/C=C/c1ccco1)Nc1cc(Cl)ccc1C(=O)O`, the inhibition (at 20 µM) was 74.9% (active).

For `Oc1ccc(Br)cc1Cn1nnc2ccccc21`, the inhibition (at 20 µM) was -0.3% (inactive).

For `CCCc1nc(SC)[nH]c(=O)c1C`, the inhibition (at 20 µM) was -0.9% (inactive).

In the case of `O=C(NCc1ccc(OC(F)(F)F)cc1)C1CC(c2cccc(F)c2)=NO1` (stereo not drawn), the inhibition (at 20 µM) is reported as 0.2% (inactive).

For `C/C(CC(=O)Nc1ccc(Cl)c(C(F)(F)F)c1)=N\NC(=O)c1cc2ccccc2cc1O`, the inhibition (at 20 µM) was 67.3% (active).

For `CCCN(CCC)Cc1cc2ccccc2c2c1COC2`, the inhibition (at 20 µM) was 1.9% (inactive).

For `COc1ccc(-c2cc(-c3ccco3)[nH]c(=O)c2C#N)cc1OC`, the inhibition (at 20 µM) was 40.7% (inactive).

In the case of `CCC(=O)Nc1cccc(NC(=O)c2cccc([N+](=O)[O-])c2C)c1`, the inhibition (at 20 µM) is reported as 1.2% (inactive).

In the case of `CCOC(=O)C1=C(O)/C(=C/c2ccc(-c3ccccc3C(=O)O)o2)SC1=Nc1ccc(OC)cc1`, the inhibition (at 20 µM) is reported as 51.8% (active).

For `CCOc1ccc(Br)cc1S(=O)(=O)N1CCC(C(N)=O)CC1`, the inhibition (at 20 µM) was -0.7% (inactive).

In the case of `COc1ccc(/C=C2\OC(=S)N(C)C2=O)cc1`, the inhibition (at 20 µM) is reported as -1.3% (inactive).

For `COc1ccc(-n2ncc(C(=O)NC3CC3)c2C2CCN(C(=O)OC(C)(C)C)CC2)cc1`, the inhibition (at 20 µM) was 1.2% (inactive).

With `CCCOc1cccc(C(=O)N(Cc2ccc(OC)c(OC)c2)C2CCS(=O)(=O)C2)c1` (stereo not drawn) the inhibition (at 20 µM) was 1% (inactive).

With `CCN(CC)c1nc2c3c(nc4c(c3c1C#N)CC(=O)N4c1ccc(Cl)cc1)NC(C)=N2` the inhibition (at 20 µM) was 16.3% (inactive).

In the case of `O=[N+]([O-])c1ccc(/C=N\NS(=O)(=O)c2ccc(F)cc2)o1`, the inhibition (at 20 µM) is reported as 1.3% (inactive).

In the case of `Cc1ccc(NC(=S)N(Cc2ccc(Br)cc2)Cc2ccc(C(=O)O)cc2)cc1C`, the inhibition (at 20 µM) is reported as 36.8% (inactive).

In the case of `COc1cc(/C=C(/C#N)c2nc3ccccc3[nH]2)ccc1OC(=O)c1ccco1`, the inhibition (at 20 µM) is reported as 0.5% (inactive).

With `Cc1ccc(NC(=O)CSc2nncn2-c2ccccn2)cc1Cl` the inhibition (at 20 µM) was 1.2% (inactive).

In the case of `CC(CCc1ccccc1)NC(=O)CSc1cccc[n+]1[O-]` (stereo not drawn), the inhibition (at 20 µM) is reported as 2.5% (inactive).

With `CCCCC(=O)Nc1nn(C)c2nc3c(C)cccc3cc12` the inhibition (at 20 µM) was 0.6% (inactive).

In the case of `O=C(CSc1nc2ccccc2c(=O)n1Cc1ccco1)N1CCN(c2ccccc2)CC1`, the inhibition (at 20 µM) is reported as -4.4% (inactive).

In the case of `Clc1ccc2nc3c4ccccc4cnn3c2c1`, the inhibition (at 20 µM) is reported as 0% (inactive).

With `Cc1ccc(C2C3CN(C(C)C)CC=C3C(C#N)=C(N)C2(C#N)C#N)cc1` (stereo not drawn) the inhibition (at 20 µM) was 87.6% (active).

For `NC1=CC(=O)c2cccc3cccc1c23`, the inhibition (at 20 µM) was 64% (active) and the inhibition [1] was 63.9%.

In the case of `NC(=S)N/N=C/c1ccccc1O`, the inhibition (at 20 µM) is reported as -1.4% (inactive).

In the case of `NC(=O)c1cc2ccccc2o/c1=N\NC(=O)c1ccncc1`, the inhibition (at 20 µM) is reported as -1.9% (inactive).

With `CCOc1cc([N+](=O)[O-])cc2c1C(=O)Nc1ccccc1O2` the inhibition (at 20 µM) was 104% (active) and the inhibition [1] was 57.4%.

For `CN(Cc1cc(=O)n2ccsc2n1)Cc1nc2ccccc2c(=O)[nH]1`, the inhibition (at 20 µM) was -1.5% (inactive).

In the case of `CC1C/C(=C/c2ccco2)C(=O)/C(=C/c2ccco2)C1` (stereo not drawn), the inhibition (at 20 µM) is reported as 61.3% (active).

With `COc1ccc2nc(N3CCCCC3)c(/C=C3\SC(=S)NC3=O)cc2c1` the inhibition (at 20 µM) was 53.6% (active).

For `COc1ccc(CN2C(=O)Cc3c2nc(N)c2c(N)nc(N4CCCCC4)c(C#N)c32)cc1`, the inhibition (at 20 µM) was 23.9% (inactive).

For `Cc1oc2cc([N+](=O)[O-])c(O)c([N+](=O)[O-])c2c1C(=O)c1ccc(Br)cc1`, the inhibition (at 20 µM) was 51% (active).

For `COc1ccc(/C=N\NC(=O)c2ccccc2Br)cc1COc1c(F)c(F)cc(F)c1F`, the inhibition (at 20 µM) was 0.6% (inactive).

For `Oc1cccc(C=Nc2cccc3ccccc23)c1O`, the inhibition (at 20 µM) was 36.3% (inactive).

With `COC(=O)c1c(/N=C/NOCc2ccc(Cl)cc2)sc2c1CCN(c1ncc(C(F)(F)F)cc1Cl)C2` the inhibition (at 20 µM) was -1.7% (inactive).

In the case of `CCCn1nc([N+](=O)[O-])c(C(C#N)c2nc3ccccc3s2)c(Cl)c1=O` (stereo not drawn), the inhibition (at 20 µM) is reported as 52.4% (inactive) and the inhibition [1] is reported as 39.3%.

In the case of `Cc1ccc(NS(=O)(=O)c2cc(C(=O)N3CCN(C)CC3)ccc2C)cc1`, the inhibition (at 20 µM) is reported as -0.2% (inactive).

With `Cc1cc(C(F)F)n2ncc(C(=O)NC3CCCCCC3)c2n1` the inhibition (at 20 µM) was 3.7% (inactive).
